# The panel holds about 83,000 compounds, 20% with a hit somewhere; the sample as a whole holds those more often.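 Single-dose data. Exposure time 48 hours. Values below 10 considered active.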 Values without a mark were called inactive. Calls of active or inactive are those of the source.
# Columns and labels:
# Assay in all cases: NCI-60 one-dose screen, 48 h (100 = growth as untreated, 0 = no growth, -100 = all killed)
# Details in all cases: 10 µM unless noted
# HCT-15 colon = system: HCT-15 colon
# HT29 colon = system: HT29 colon
# SNB-75 CNS = system: SNB-75 CNS
# SNB-19 CNS = system: SNB-19 CNS
# U251 CNS = system: U251 CNS
# PC-3 prostate = system: PC-3 prostate
# SK-MEL-5 melanoma = system: SK-MEL-5 melanoma
# UACC-62 melanoma = system: UACC-62 melanoma
# LOX IMVI melanoma = system: LOX IMVI melanoma
# SK-MEL-28 melanoma = system: SK-MEL-28 melanoma
SMILES,growth (HCT-15 colon),growth (HT29 colon),growth (SNB-75 CNS),growth (SNB-19 CNS),growth (U251 CNS),growth (PC-3 prostate),growth (SK-MEL-5 melanoma),growth (UACC-62 melanoma),growth (LOX IMVI melanoma),growth (SK-MEL-28 melanoma)
Nc1c(C(=O)O)[nH]c(=O)[nH]c1=O,104%,92.7%,98%,104%,91.9%,94.4%,103%,89%,97.6%,109%
COc1cc(NC(=O)c2cc(OC)c3ccn(C)c3c2)cc2c1C[C@]1(C)CC[C@@H](O)C(C)(C)[C@H]1O2,58.1%,61.7%,42.2%,72.9%,43.1%,41.7%,42%,53.5%,19.9%,36.9%
COc1cc(-c2nc3sc(C)cn3c2/C=C2\C(=O)Nc3ccccc32)c(Br)c(OC)c1OC,52.9%,9.62% (active),18.2%,40.4%,52.1%,26.5%,10.4%,52.8%,41.3%,69.5%
CCOC(=O)c1noc2c1CCc1c-2cn(Cc2ccc(OC)cc2)c1-c1cc(OC)c(OC)c(OC)c1,23.5%,4.06% (active),14%,24.4%,18.4%,25.3%,16.9%,22.4%,42.3%,58.1%
CC(=S)Nc1ccccc1,99.4%,94.3%,87.3%,97.8%,96.2%,84.9%,98%,96.8%,91.2%,112%
[2H]c1nc(Nc2ncc(F)c(-c3cc(F)c4nc(C)n(C(C)C)c4c3)n2)c([2H])c([2H])c1CN1CCN(CC)CC1,33.2%,31.5%,26.5%,61.8%,46.1%,47.8%,27.5%,62.5%,37%,60.5%
O=C(O)c1cccc(S(=O)(=O)c2ccccc2)c1,99.4%,104%,84.2%,110%,108%,100%,97%,101%,99%,98.9%
CCOC(=O)C1=C(N)Oc2cc(OC)ccc2C1c1ccc(F)c(F)c1 (stereo not given),22.3%,2.96% (active),5.44% (active),28.1%,28.2%,26.8%,12.8%,25.5%,43.8%,63.2%
CC(C)(c1ccc(OCC(O)CNCc2ccco2)cc1)c1ccc(OCC(O)CNCc2ccco2)cc1 (stereo not given),82.8%,78.5%,80.1%,96.4%,70.1%,75.6%,91.7%,104%,86.1%,101%
CCOC(=O)C(C)(CSSCC(C)(NC(=O)c1ccc2ccccc2c1)C(=O)OCC)NC(=O)c1ccc2ccccc2c1 (stereo not given),82.2%,81.2%,107%,86%,94.8%,108%,109%,96.1%,89%,132%
O=c1c2ccccc2sc2c(NCCN3CCOCC3)nc3ccccc3c12,27.1%,8.68% (active),42.8%,79.3%,42.3%,43.2%,54.8%,33.3%,5.67% (active),69.4%
NS(=O)(=O)c1ccc(-n2nc(-c3ccc(Cl)cc3)ccc2=O)cc1,84.5%,104%,86%,86.8%,104%,85.6%,83.1%,61.4%,95.8%,90.3%
COc1ccccc1N1CCN(CC(O)COc2c(Br)c(Br)c(Br)c3c2OC(C)(C)C3)CC1 (stereo not given),24.6%,5.44% (active),71%,60.8%,52.7%,18.9%,7.43% (active),56.6%,18.5%,90.4%
N#Cc1c(N)nc(Cl)c(C#N)c1C(=O)c1ccccc1,18.4%,18.3%,50%,31.2%,30.1%,37.5%,23.1%,36.3%,12%,11.6%
Cc1cc(Nc2ccc(Cl)c(Cl)c2)nc(N)n1,97.3%,86.9%,72.3%,107%,95.3%,89.6%,83.9%,89.1%,100%,101%
O=C(NOC1OC(CO)C(O)C(O)C1O)Nc1ccccc1 (stereo not given),109%,105%,105%,100%,102%,93.2%,104%,93.7%,96.7%,117%
Cc1cc(SCc2ccc(Cl)cc2Cl)nc(SCc2ccc(Cl)cc2Cl)n1,93%,97.9%,96.1%,111%,105%,108%,96.1%,102%,99.5%,98.8%
CCC1S/C(=N\N=C(/C)c2cccs2)N(c2ccccc2)C1=O (stereo not given),99%,91%,110%,114%,105%,98.4%,84.4%,117%,105%,118%
CCOc1cccc(Nc2nc(N)nc3[nH]c4ccc(O)cc4c23)c1,85.4%,93.3%,46.1%,70.1%,79.7%,74.8%,54.4%,73.8%,36.7%,89.3%
O=C(c1cc(-c2ccc(Cl)cc2)nc2ccccc12)N1N=C(c2ccccc2)CC1c1cc(-c2ccccc2)nn1-c1ccccc1 (stereo not given),56.7%,98.7%,69.2%,77.1%,63.8%,71.3%,78.7%,79.2%,57%,73.3%
CCOC(=O)c1cnc2c(OC)ccc(OC)c2c1Cl,107%,117%,82.7%,114%,109%,93.6%,107%,109%,91.1%,120%
O=[N+]([O-])c1cccc(C(c2ccccc2)c2ccccc2)c1,95.3%,79.8%,86.4%,97.3%,90.9%,70.4%,101%,86.7%,87.3%,107%
CC(=O)O[C@@H]1[C@@H](OC(C)=O)[C@H](OC(C)=O)CO[C@H]1Nc1cccc2ccccc12,94%,84.2%,93.9%,105%,105%,90.8%,103%,97.2%,88.8%,110%
CC(CCC(=O)O)[C@H]1CCC2C3C(=O)C[C@@H]4CC(=O)CC[C@]4(C)C3CC(=O)[C@@]21C (stereo not given in full),105%,117%,110%,101%,95%,92.8%,105%,93.2%,92.5%,119%
Nc1ncnc2c1ccn2-c1cccc(NC(=O)c2cccc(C(F)(F)F)c2)c1,41.7%,58.4%,67%,88.4%,44.9%,51.7%,41.1%,77.3%,62.2%,85.1%
O=c1c(-c2ccc3c(c2)OCO3)coc2c(CO)c(O)ccc12,12.6%,86.1%,-5.16% (active),13.5%,-92.6% (active),-52.4% (active),5.73% (active),-53.1% (active),-43.6% (active),40.3%
Cc1ccc(N(CC2=NCCN2)c2cccc(O)c2)cc1,102%,107%,84.9%,103%,88.8%,92.1%,99.2%,105%,95%,108%
CCN(CC)CC(=O)Nc1c(C)cccc1C,98.1%,111%,95.5%,106%,106%,100%,93.2%,105%,100%,110%

SMILES,growth (HCT-15 colon),growth (HT29 colon),growth (SNB-75 CNS),growth (SNB-19 CNS),growth (U251 CNS),growth (PC-3 prostate),growth (SK-MEL-5 melanoma),growth (UACC-62 melanoma),growth (LOX IMVI melanoma),growth (SK-MEL-28 melanoma)
CCNC(=O)Oc1ccc(/C(=C(/CC)Cc2ccccc2)c2ccc(OCCN3CCOCC3)cc2)cc1,39.4%,28.6%,70.2%,76.7%,52.8%,20.2%,39.5%,73.2%,50.4%,80.6%
O=C(Nc1cccc(-n2ccc3c(NC(=O)c4ccccc4)ncnc32)c1)Nc1ccc(Cl)c(C(F)(F)F)c1,34.1%,26.6%,44.4%,46.5%,31.7%,22.7%,19%,39.5%,24.7%,49.4%
O=C(NCCNc1nccc(-c2c(-c3cccc(O)c3)nc3sccn23)n1)c1ccccc1O,54.5%,49.2%,40.6%,90.2%,61.6%,51.1%,22.7%,0.528% (active),33.5%,41.4%
COc1ccc2c(c1)OC(N(C(C)=O)C(C)=O)=C(C#N)C2c1ccc(F)cc1 (stereo not given),24.9%,8.69% (active),8.71% (active),28.6%,30.8%,21.9%,18.9%,34.5%,47.7%,64.4%
NC(=O)C1=C[C@H]2[C@H]3C=C[C@@]2(O)C(=O)O[C@@H]3O1,44.8%,47%,76.7%,82%,63.1%,59.1%,60.7%,35.5%,22.9%,25.2%
O=C(COc1ccc(Cl)cc1Cl)N1N=C(c2ccc(Cl)cc2Cl)CC1(O)c1cc(F)c(Cl)cc1Cl (stereo not given),158%,116%,108%,88%,131%,102%,80.8%,156%,128%,141%
CC(C)(C)OC(=O)N1CC(Cn2cc(C(F)(F)F)c3c(Cl)ncnc32)C1,-41.4% (active),-62.2% (active),-52.5% (active),-89.8% (active),-98% (active),-75% (active),-84.6% (active),-78.1% (active),-86.9% (active),-79.6% (active)
COC(OC)C1(c2ccccc2)NC(=O)NC1=O (stereo not given),110%,106%,94%,106%,107%,103%,115%,106%,109%,106%
COc1ccccc1C(OC(C)=O)OC(C)=O,103%,88.5%,96.4%,113%,97.3%,102%,101%,102%,92.9%,109%
Oc1ccccc1/C=N/c1ccccn1,104%,114%,98%,88%,99%,91.4%,97%,106%,94.4%,117%
CC1(C)N=C(N)N=C(N)N1c1cccc(CCCCc2ccccc2)c1,37.1%,-5.08% (active),-5.66% (active),17.2%,11.5%,-30% (active),-96.7% (active),-9.07% (active),13.2%,42.6%
Cc1ccc(/C=C2/C(=O)Nc3cc(Cl)c(-c4csc(N)n4)cc32)cc1,63.1%,47.7%,52.4%,55.2%,63.6%,56.8%,40.8%,50.7%,58.7%,82.7%
Nn1c(SCC(=O)Nc2cc(Cl)c(Cl)cc2Cl)nnc1-c1cc(F)c(Cl)cc1Cl,150%,110%,106%,102%,114%,97.8%,78.4%,146%,129%,135%
COc1ccc(-c2cc(-c3nnc(SC/C(=N\O)c4ccccc4)n3-c3ccccc3)c3ccccc3n2)cc1,107%,99.5%,100%,105%,101%,93.6%,108%,97.6%,95.7%,113%
Nc1ccc(S(=O)(=O)Nc2ccnn2-c2ccccc2)cc1,100%,109%,106%,108%,94.4%,90.1%,105%,107%,93.2%,119%
COc1ccc2c(c1)O/C(=C/c1ccc(OCC(=O)Nc3ccc(S(N)(=O)=O)cc3)cc1)C2=O,93.7%,102%,89.8%,92.1%,97.7%,91%,94.3%,88%,101%,108%
CCCCCCCCN(CCCCCCCC)CC(O)c1cc(-c2ccccc2)nc2ccc(OC)cc12 (stereo not given),10.7%,80.1%,96.4%,63.2%,15.7%,32.3%,46.5%,52.5%,21%,100%
COc1ccc(-c2nn(-c3ccc(NC(=O)Nc4ccc(Cl)c(C(F)(F)F)c4)cc3)cc2-c2ccncc2)cc1Cl,4.89% (active),1.91% (active),32.8%,30.1%,-7.17% (active),4.33% (active),-86.8% (active),0.79% (active),2.18% (active),12.2%
O=c1cc(Cl)[nH]c(=O)[nH]1,107%,83.6%,100%,107%,97.5%,98.4%,101%,86.3%,101%,105%
COC(=O)c1ccc2c(c1)Oc1ccc(Cl)cc1-c1cc(C)nn1-2,91.6%,74.3%,63.3%,68.8%,19.1%,76%,86%,84.7%,57.9%,106%
O=c1c2ccccc2[nH]n1Cc1ccc2c(c1)OCO2,95.7%,104%,101%,97%,96.2%,88.1%,100%,100%,111%,106%
CCn1c(C)nc([N+](=O)[O-])c1Sc1nc(N)nc2nc[nH]c12,40.7%,29.3%,44.7%,95.1%,55.1%,52.7%,59.2%,1.74% (active),7.51% (active),81.3%
COc1cc(C(=O)NNC(=O)c2ccccc2C(=O)O)cc(OC)c1OC,31.8%,20.8%,86.3%,49.6%,39.7%,54.7%,38.2%,39.8%,16.9%,75.6%
COc1ccc(-c2cc3ccc(N(C)C)cc3nc2N)c(F)c1,31%,7.61% (active),55%,49.8%,31.3%,28.2%,-62.7% (active),48.2%,23.9%,38.4%
CC(=O)Nc1ccc(OC(=O)c2ccccc2O)cc1,107%,113%,114%,100%,99.3%,94.8%,109%,102%,99.7%,120%
N#CC1=C(N)Oc2c(ccc3ccccc23)C1c1cc(=O)oc2ccc(Cl)cc12 (stereo not given),25.8%,6.85% (active),20.2%,33.4%,24.4%,18.2%,28.3%,36.5%,42%,62.9%
CCCC(=O)Oc1ccc(/C(=C(\C)c2ccc(OC)cc2)c2ccc(OCCN3CCCCC3)cc2)cc1,64.1%,1.78% (active),73%,91%,63.8%,64.7%,68.8%,63.6%,68.5%,63.9%
